# In all, about 5,700 compounds went through this assay and about 85 (1%) were called active. Cut-off read from the data, not from the text of the source: active = p53-positive nuclei above about 36% (passing the limit was not always enough); inactive = the rest. For the sample, actives were picked, then their nearest neighbours and some compounds at random.
# Assays:
# [1] = p53 stabilisation in HPV-positive human cells, imaging, p53-positive nuclei imaging, 24 h, 48 h (AID 1508601); conditions: 24/48 h
# [2] = molecular target: Cellular tumor antigen p53 (Homo sapiens) (UniProt P04637); assay: as above; conditions: 24/48 h, stronger effect = higher value
# Cellular tumor antigen p53 (Homo sapiens), sequence (P04637 whole entry, looked up): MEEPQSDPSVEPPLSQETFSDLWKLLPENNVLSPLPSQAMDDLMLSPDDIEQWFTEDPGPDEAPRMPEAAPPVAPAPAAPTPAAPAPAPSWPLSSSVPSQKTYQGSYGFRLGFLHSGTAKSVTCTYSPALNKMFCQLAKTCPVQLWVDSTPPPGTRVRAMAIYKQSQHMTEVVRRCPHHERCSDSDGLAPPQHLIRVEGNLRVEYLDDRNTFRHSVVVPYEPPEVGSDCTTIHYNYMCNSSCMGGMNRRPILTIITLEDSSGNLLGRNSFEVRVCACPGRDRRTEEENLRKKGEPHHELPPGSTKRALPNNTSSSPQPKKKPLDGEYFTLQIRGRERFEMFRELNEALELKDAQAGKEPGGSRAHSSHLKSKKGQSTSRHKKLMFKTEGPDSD
# [3] = measured here: cell number at 24 h, concentration not given here
# [4] = measured here: cell number at 48 h, concentration not given here
# [5] = measured here: p53 positive nuclei at 24 h, concentration not given here
# [6] = measured here: cell number at 24 h, Library stock concentration: 10 mM
# [7] = measured here: cell number at 48 h, Library stock concentration: 10 mM
# [8] = Library stock concentration: 10 mM
# [9] = measured here: p53 positive nuclei at 24 h, Library stock concentration: 10 mM
# [10] = measured here: cell number at 24 h, Library stock concentration: 80 uM
# [11] = measured here: cell number at 24 h, Library stock concentration: 400 uM
# [12] = measured here: cell number at 24 h, Library stock concentration: 2 mM
# [13] = measured here: cell number at 24 h, Library stock concentration: 3.33 mM
# [14] = measured here: cell number at 48 h, Library stock concentration: 80 uM
# [15] = measured here: cell number at 48 h, Library stock concentration: 400 uM
# [16] = measured here: cell number at 48 h, Library stock concentration: 2 mM
# [17] = measured here: cell number at 48 h, Library stock concentration: 3.33 mM
# [18] = Library stock concentration: 80 uM
# [19] = Library stock concentration: 400 uM
# [20] = Library stock concentration: 2 mM
# [21] = Library stock concentration: 3.33 mM
# [22] = measured here: p53 positive nuclei at 24 h, Library stock concentration: 80 uM
# [23] = measured here: p53 positive nuclei at 24 h, Library stock concentration: 400 uM
# [24] = measured here: p53 positive nuclei at 24 h, Library stock concentration: 2 mM
# [25] = measured here: p53 positive nuclei at 24 h, Library stock concentration: 3.33 mM
structure (smiles),measurement,setting,value
CCCCCCCCCCCCCCCCCCCC(=O)NCCO,"nuclei count, normalised",[1]; [3],110%
same,"nuclei count, normalised",[1]; [4],108%
same,"p53-positive nuclei, normalised",[2]; concentration not given here,-0.151% (inactive)
same,"p53-positive nuclei, normalised",[2]; [5],-0.0865%
CCCCCc1ccc(C=CC(=O)Nc2ccccc2C(=O)O)cc1,"nuclei count, normalised","[1]; measured here: cell number at 24 h, Library stock concentration: 46 uM",113%
same,"nuclei count, normalised","[1]; measured here: cell number at 24 h, Library stock concentration: 278 uM",109%
same,"nuclei count, normalised","[1]; measured here: cell number at 24 h, Library stock concentration: 1.67 mM",111%
same,"nuclei count, normalised",[1]; [6],109%
same,"nuclei count, normalised","[1]; measured here: cell number at 48 h, Library stock concentration: 46 uM",113%
same,"nuclei count, normalised","[1]; measured here: cell number at 48 h, Library stock concentration: 278 uM",110%
same,"nuclei count, normalised","[1]; measured here: cell number at 48 h, Library stock concentration: 1.67 mM",110%
same,"nuclei count, normalised",[1]; [7],106%
same,"p53-positive nuclei, normalised",[2]; Library stock concentration: 46 uM,-0.18% (inactive)
same,"p53-positive nuclei, normalised",[2]; Library stock concentration: 278 uM,-0.17% (inactive)
same,"p53-positive nuclei, normalised",[2]; Library stock concentration: 1.67 mM,-0.244% (inactive)
same,"p53-positive nuclei, normalised",[2]; [8],-0.204% (inactive)
same,"p53-positive nuclei, normalised","[2]; measured here: p53 positive nuclei at 24 h, Library stock concentration: 46 uM",-0.087%
same,"p53-positive nuclei, normalised","[2]; measured here: p53 positive nuclei at 24 h, Library stock concentration: 278 uM",-0.151%
same,"p53-positive nuclei, normalised","[2]; measured here: p53 positive nuclei at 24 h, Library stock concentration: 1.67 mM",-0.151%
same,"p53-positive nuclei, normalised",[2]; [9],-0.0182%
CCCCc1nc2cc(C=CC(=O)NO)ccc2n1CCN(CC)CC,"nuclei count, normalised",[1]; [10],95.3%
same,"nuclei count, normalised",[1]; [11],95.2%
same,"nuclei count, normalised",[1]; [12],78.6%
same,"nuclei count, normalised",[1]; [13],52.6%
same,"nuclei count, normalised",[1]; [6],51%
same,"nuclei count, normalised",[1]; [14],90.2%
same,"nuclei count, normalised",[1]; [15],86.3%
same,"nuclei count, normalised",[1]; [16],62.7%
same,"nuclei count, normalised",[1]; [17],28.6%
same,"nuclei count, normalised",[1]; [7],28.2%
same,"p53-positive nuclei, normalised",[2]; [18],1.67% (inactive)
same,"p53-positive nuclei, normalised",[2]; [19],3.58% (inactive)
same,"p53-positive nuclei, normalised",[2]; [20],17.7% (inactive)
same,"p53-positive nuclei, normalised",[2]; [21],87.1% (active)
same,"p53-positive nuclei, normalised",[2]; [8],84.9% (active)
same,"p53-positive nuclei, normalised",[2]; [22],5.63%
same,"p53-positive nuclei, normalised",[2]; [23],7.57%
same,"p53-positive nuclei, normalised",[2]; [24],33.7%
same,"p53-positive nuclei, normalised",[2]; [25],71.3%
same,"p53-positive nuclei, normalised",[2]; [9],79.8%
COc1ccc(CNCC2COCCO2)cc1OC (centres undefined),"nuclei count, normalised",[1]; [3],101%
same,"nuclei count, normalised",[1]; [4],103%
same,"p53-positive nuclei, normalised",[2]; concentration not given here,0.0897% (inactive)
same,"p53-positive nuclei, normalised",[2]; [5],0.164%
O=C(NOCC(O)CO)c1ccc(F)c(F)c1Nc1ccc(I)cc1F (centres undefined),"nuclei count, normalised",[1]; [10],110%
same,"nuclei count, normalised",[1]; [11],101%
same,"nuclei count, normalised",[1]; [12],91.9%
same,"nuclei count, normalised",[1]; [13],96.8%
same,"nuclei count, normalised",[1]; [6],99.9%
same,"nuclei count, normalised",[1]; [14],106%
same,"nuclei count, normalised",[1]; [15],104%
same,"nuclei count, normalised",[1]; [16],95.8%
same,"nuclei count, normalised",[1]; [17],97.9%
same,"nuclei count, normalised",[1]; [7],95.8%
same,"p53-positive nuclei, normalised",[2]; [18],-0.174% (inactive)
same,"p53-positive nuclei, normalised",[2]; [19],-0.189% (inactive)
same,"p53-positive nuclei, normalised",[2]; [20],0.0424% (inactive)
same,"p53-positive nuclei, normalised",[2]; [21],-0.685% (inactive)
same,"p53-positive nuclei, normalised",[2]; [8],0.268% (inactive)
same,"p53-positive nuclei, normalised",[2]; [22],0.00674%
same,"p53-positive nuclei, normalised",[2]; [23],0.0842%
same,"p53-positive nuclei, normalised",[2]; [24],-0.07%
same,"p53-positive nuclei, normalised",[2]; [25],-0.375%
same,"p53-positive nuclei, normalised",[2]; [9],0.0144%

# From PubChem BioAssay AID1508601 (ICCB-Longwood Screening Facility, Harvard Medical School, 2020)
